Results on 31 compounds are retold here after ChEMBL document CHEMBL1961873, “Compounds: GSK PKIS; Assays: Nanosyn kinase panel” (2012).

Values joined by “and” are separate entries in the source; they are usually repeats but may differ in a detail not shown here. Equal values may be shown once.

As a reminder, the inhibition is the share of the control response that was lost under treatment.

In the test the target is MAP kinase-interacting serine/threonine-protein kinase 2 (Homo sapiens) (UniProt Q9HBH9). The conditions noted are these: at 1 µM.
Chain of MAP kinase-interacting serine/threonine-protein kinase 2 (Homo sapiens) (Q9HBH9 whole entry, looked up): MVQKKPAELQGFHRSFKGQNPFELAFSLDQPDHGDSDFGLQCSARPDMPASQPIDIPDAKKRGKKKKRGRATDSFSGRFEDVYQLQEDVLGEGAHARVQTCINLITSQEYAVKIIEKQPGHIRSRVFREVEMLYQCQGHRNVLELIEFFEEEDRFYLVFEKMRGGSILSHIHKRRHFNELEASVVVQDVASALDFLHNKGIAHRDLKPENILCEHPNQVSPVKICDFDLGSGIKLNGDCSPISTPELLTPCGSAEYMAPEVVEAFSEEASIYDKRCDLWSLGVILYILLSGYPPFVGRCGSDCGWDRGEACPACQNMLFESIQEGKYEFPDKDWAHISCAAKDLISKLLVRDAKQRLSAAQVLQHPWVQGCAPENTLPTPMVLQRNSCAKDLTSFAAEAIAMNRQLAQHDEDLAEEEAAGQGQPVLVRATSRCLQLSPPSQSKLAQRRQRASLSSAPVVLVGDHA
Compound `FC(F)(F)CNc1nccc(-c2cnn3ncccc23)n1` displayed an inhibition of 26.4%.
Regarding `CCOc1ccc2c(-c3ccnc(Nc4cc(OC)cc(C(F)(F)F)c4)n3)cnn2n1`, the inhibition came out at 4.37%.
Consider `CCS(=O)(=O)c1ccc(OC)c(Nc2ncc(-c3cccc(C(C)=O)c3)o2)c1`, for which the inhibition was determined as 6.18%.
Compound `CS(=O)(=O)CCNCc1ccoc1-c1ccc2ncnc(Nc3ccc(OCc4ccccc4)cc3)c2c1` had an inhibition of 5.82%.
The figure for `NS(=O)(=O)c1cccc(N/C=C2\C(=O)Nc3ccccc32)c1` is 2.05%; for `CCn1c(-c2nonc2N)nc2cncc(C(=O)NCCNC)c21` it is 13.4%; for `CS(=O)(=O)CCNCc1ccc(-c2ccc3ncnc(Nc4ccc(OCc5cccc(C(F)(F)F)c5)cc4)c3c2)o1` it is 5.47%.
Regarding `COc1cc(N2CCN(C(C)C)CC2)ccc1Nc1nc(Nc2cccc(F)c2C(=O)O)c2cc[nH]c2n1`, the inhibition worked out at 5.1%.
`O=C(O[C@H]1CN[C@H](C#Cc2cc3ncnc(Nc4ccc5c(cnn5Cc5ccccc5)c4)c3s2)C1)N1CCOCC1` returned an inhibition of 11.5%.
As to `CS(=O)(=O)Nc1ccc(-c2cc(-c3ccccc3)cc(C(N)=O)c2N)cc1`, the inhibition is 3.27%.
The figure for `CCS(=O)(=O)c1ccc(OC)c(Nc2ncc(-c3cccc(F)c3)o2)c1` is 12.2%; for `O=C1Nc2ccccc2/C1=C1\CCc2cc(O)ccc21` it is 15.9%.
`Cc1ccc(-c2cc3c(NC(=O)C4CC4)ncnc3o2)cc1` came in with an inhibition of 5.77%.
`CS(=O)(=O)Nc1ccc(-c2ccc3c(NC(=O)C4CC4)n[nH]c3c2)cc1`: the inhibition amounted to 1.32%.
The value for `Cn1c(-c2nonc2N)nc2cnccc21` was 16.9%; that for `COc1cccc(-n2ncc3c(N/N=C/c4ccc(C(=O)NCCN(C)C)cc4)ncnc32)c1` was 67.5%; that for `O=C(Nc1n[nH]c2nnc(-c3cccnc3)cc12)C1CC1` was 2.11%.
As for `COC(=O)Nc1nc2ccc(Oc3ccc(NC(=O)Nc4cc(C(F)(F)F)ccc4F)cc3)cc2s1`, the inhibition is 7.88%.
In turn, `NC(=O)c1ccc2c(-c3ccnc(NCCCO)n3)c(-c3ccc(F)cc3)nn2c1` came in with an inhibition of 7.35%.
The value for `NS(=O)(=O)c1ccc(N/N=C2\C(=O)Nc3ccc(C(=O)NCc4ccncc4)cc32)cc1` was 6.27%; that for `CNC(=O)c1ncccc1Nc1nc(Nc2cc3c(cc2OC)CCCN3C(=O)CN(C)C)nc2[nH]ccc12` was 1.54%.
The value for `COc1ccccc1-c1cc(/C=C2\C(=O)Nc3ncc(Br)cc32)cc(Br)c1O` was 40.1%; that for `CN(C)CCNC(=O)Nc1ccc(N(C)c2ccnc(Nc3ccc(CS(C)(=O)=O)cc3)n2)cc1` was 5.14%.
The figure for `CS(=O)(=O)CCNCc1ccc(-c2ccc3ncnc(Nc4ccc(OCc5ccccc5)cc4)c3c2)o1` is 15.7%; for `COC(=O)Nc1nc2cc(Oc3ccc(NC(=O)Nc4ccccc4)cc3)ccc2[nH]1` it is 4.02%; for `O=C(O[C@H]1CN[C@H](C#Cc2cc3ncnc(Nc4ccc(OCc5cccc(F)c5)c(Cl)c4)c3s2)C1)N1CCOCC1` it is 13.2%.
Consider `CCCNc1cccc(-n2ncc3c(N/N=C/c4ccncc4)ncnc32)c1`, for which the inhibition came to 72.2%.
The figure for `CC1=C(C(=O)Nc2ccc3[nH]nc(C)c3c2)C(c2ccc(C(F)(F)F)cc2)CC(=O)N1` (stereo unspecified) is 4.23%.
With `CN1CCC(C(=O)Nc2n[nH]c3nc(-c4ccc(O)cc4)c(Br)cc23)CC1`, the inhibition is 36.9% and 34.7%.
Turning to `Cc1cc(O)cc(C)c1/C=C/c1cncc(C(=O)OC(C)(C)C)c1`, the inhibition was found to be 9.67%.
With `CN1CCN(Cc2ccc(-c3cc4ncnc(Nc5ccc(OCc6cccc(F)c6)c(Cl)c5)c4s3)o2)CC1`, the inhibition was 9.13% and 14.2%.
